The test has as its target PARP1 L713F-nLuc biosensor (HCT116) (UniProt P09874). The test can be described thus: PARP1 L713F-nLuc/akaLuc ratio relative to DMSO control (biosensor stabilization) (fold change); higher = more PARP1 biosensor stabilization (target engagement / stabilizer), active = hit call of the paper. Particulars: stock concentration (mM; final µM = stock mM x 1): 10; 24 h.

The values that follow come from the supplement of paper PMC11624193, “Coupling cellular drug-target engagement to downstream pharmacology with CeTEAM” (Nature Communications, 2024).

A number with no mark means an inactive call.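 Rule for the calls: active = log2 fold change beyond 2 SD from the library mean after excluding viability outliers; inactive = within 2 SD.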

Sequence of PARP1 L713F-nLuc biosensor (HCT116) (P09874 whole entry L713F, looked up): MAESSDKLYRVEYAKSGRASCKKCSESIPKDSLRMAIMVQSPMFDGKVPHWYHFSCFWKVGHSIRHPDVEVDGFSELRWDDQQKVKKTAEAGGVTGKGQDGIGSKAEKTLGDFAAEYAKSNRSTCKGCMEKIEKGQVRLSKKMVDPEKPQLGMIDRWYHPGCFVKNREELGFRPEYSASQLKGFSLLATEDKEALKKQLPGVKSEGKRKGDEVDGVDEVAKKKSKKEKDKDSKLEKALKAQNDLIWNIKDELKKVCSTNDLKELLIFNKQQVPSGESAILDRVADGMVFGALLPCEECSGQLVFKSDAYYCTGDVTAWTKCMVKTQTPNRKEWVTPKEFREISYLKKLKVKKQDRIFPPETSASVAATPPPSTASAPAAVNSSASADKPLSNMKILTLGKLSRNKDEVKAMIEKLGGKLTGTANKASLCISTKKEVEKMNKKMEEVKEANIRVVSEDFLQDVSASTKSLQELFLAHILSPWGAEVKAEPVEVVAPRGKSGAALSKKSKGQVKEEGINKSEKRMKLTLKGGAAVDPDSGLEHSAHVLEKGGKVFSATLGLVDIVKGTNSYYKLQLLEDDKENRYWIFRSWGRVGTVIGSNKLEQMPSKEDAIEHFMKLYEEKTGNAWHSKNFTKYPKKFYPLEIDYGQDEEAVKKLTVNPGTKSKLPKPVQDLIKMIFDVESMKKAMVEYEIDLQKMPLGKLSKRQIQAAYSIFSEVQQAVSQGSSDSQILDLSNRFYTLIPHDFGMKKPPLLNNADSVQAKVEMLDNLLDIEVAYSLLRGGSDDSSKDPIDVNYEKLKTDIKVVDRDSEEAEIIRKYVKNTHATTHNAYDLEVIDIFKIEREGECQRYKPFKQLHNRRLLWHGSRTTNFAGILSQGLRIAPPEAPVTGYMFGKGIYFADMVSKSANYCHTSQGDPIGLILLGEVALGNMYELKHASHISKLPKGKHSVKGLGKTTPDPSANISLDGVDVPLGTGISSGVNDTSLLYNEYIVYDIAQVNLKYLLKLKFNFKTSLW

Take `NC(=O)c1cccc2cn(-c3ccc([C@@H]4CCCNC4)cc3)nc12` [Niraparib (tosylate)]: the “PARP1 L713F-nLuc/akaLuc ratio” value was 7.76 (active).

Take `Cc1cnc(NC(=O)Nc2cc(Br)c(C)cc2OC[C@@H]2CNCCO2)cn1`: the “PARP1 L713F-nLuc/akaLuc ratio” value is 0.787.

Take `Cn1nnc2c(C(N)=O)ncn2c1=O` [Temozolomide]: the “PARP1 L713F-nLuc/akaLuc ratio” value is 0.833.

Turning to `Cc1ccc(C(=O)Nc2cccc(C(F)(F)F)c2)cc1Nc1nc(-c2cccnc2)nc2c1cnn2C`, the “PARP1 L713F-nLuc/akaLuc ratio” value was 0.656.

In the case of `CCCCC(=O)OCC(=O)[C@]1(O)Cc2c(O)c3c(c(O)c2[C@@H](O[C@H]2C[C@H](NC(=O)C(F)(F)F)[C@H](O)[C@H](C)O2)C1)C(=O)c1c(OC)cccc1C3=O` [Valrubicin], the “PARP1 L713F-nLuc/akaLuc ratio” value is 1.13.
